# The source made the active and inactive calls.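 Rule for the calls: active = blocks over 70% of labeled estradiol binding at 10 µM, or over a set limit at 100 nM; inactive = the rest.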
# Target: Estrogen receptor beta (Homo sapiens) (UniProt Q92731)
# Experiment: ERbeta ligand binders by competition, primary screen, cell-based, Cos7 ERbeta-GFP, flow cytometry (AID 1210);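 note: 0% = DMSO vehicle wells and 100% = complete loss of labeled estradiol signal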
# Conditions: fluorescent estrogen binding, stronger effect = higher value
# [1] = ligand binding inhibition, at 0.1 µM
# Estrogen receptor beta (Homo sapiens), sequence (Q92731 whole entry, looked up): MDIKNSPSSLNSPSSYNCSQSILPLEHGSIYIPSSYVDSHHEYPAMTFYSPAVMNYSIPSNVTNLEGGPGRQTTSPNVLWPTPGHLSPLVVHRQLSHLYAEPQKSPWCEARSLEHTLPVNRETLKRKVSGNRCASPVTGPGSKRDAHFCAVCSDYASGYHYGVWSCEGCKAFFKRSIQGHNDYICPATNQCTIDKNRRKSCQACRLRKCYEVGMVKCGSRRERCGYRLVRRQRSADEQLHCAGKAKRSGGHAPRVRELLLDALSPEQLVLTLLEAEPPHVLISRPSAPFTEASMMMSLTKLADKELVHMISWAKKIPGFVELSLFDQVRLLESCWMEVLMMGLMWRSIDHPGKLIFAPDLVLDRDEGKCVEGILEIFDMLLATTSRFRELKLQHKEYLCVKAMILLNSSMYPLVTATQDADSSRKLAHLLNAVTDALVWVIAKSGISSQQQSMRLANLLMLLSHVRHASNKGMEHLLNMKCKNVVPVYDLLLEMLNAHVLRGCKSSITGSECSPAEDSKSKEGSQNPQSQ
Compound,inhibition (at 10 µM),inhibition [1] [%]
Cc1nnc(NC(=O)Cc2cccs2)s1,4% (inactive),22
C1=C(N2CCOCC2)/C(=C/c2nc3ccccc3[nH]2)CC1,26% (inactive),20
O=C(COC(=O)c1ccccc1)NCc1ccco1,67% (inactive),16
Cc1ccc2c(Cl)cc(Cl)c(OCC(=O)NCc3ccco3)c2n1,29% (inactive),38
COC(=O)c1c(-c2ccncc2)csc1NC(=O)c1ccoc1C,52% (inactive),1
COc1ccc(-c2ccc(-c3noc(-c4cccs4)n3)c(OC)n2)cc1,63% (inactive),20
c1ccc(OCc2nnc3sc(C4COc5ccccc5O4)nn23)cc1 (stereo not drawn),29% (inactive),28
C1CCC(c2nn3c(-c4n[nH]c5c4CCC5)nnc3s2)CC1,61% (inactive),19
Cc1c(N=Cc2ccc(O)c(Br)c2)cccc1[N+](=O)[O-],33% (inactive),34
COc1cccc2sc(Nc3nnc(-c4ccc(F)cc4)o3)nc12,33% (inactive),17
Cc1nn(-c2ccccc2)c(C)c1NC(=O)Cc1cccs1,67% (inactive),25
Clc1ccc2c(c1)[C@H]1OCC[C@H]1[C@@H](c1ccco1)N2,0% (inactive),4
O=C1N/C(=C\c2ccc(O)cc2)C(=O)c2ccccc21,21% (inactive),1
C/C(N)=C(/C#N)C(=O)CSc1nnnn1-c1ccc(C)cc1,27% (inactive),57
CCOC(=O)C1CCCN(C(=O)c2cc3ncc(Br)cn3n2)C1 (stereo not drawn),0% (inactive),26
CCC(Sc1ncnc2sc(C)c(C)c12)C(=O)OC (stereo not drawn),27% (inactive),41
Cc1ccccc1OCC1Cc2c(nc(N)c(C#N)c2N)O1 (stereo not drawn),25% (inactive),11
O=C(CNc1ccccc1)N/N=C/c1cn(-c2ccccc2)nc1-c1ccccc1,53% (inactive),48
Nc1ccc2oc(-c3ccc4nc[nH]c4c3)nc2c1,62% (inactive),2
Oc1ccc(-c2nc(-c3ccc(O)c(O)c3)cs2)cc1,55% (inactive),54
CCCNCC1COc2ccccc2O1 (stereo not drawn),51% (inactive),41
COc1cc2c(cc1O)CC[n+]1cc3c(OC)c(OC)ccc3cc1-2,25% (inactive),23

Compound,inhibition (at 10 µM),inhibition [1] [%]
O=C(OCC(=O)N1CCN(C(=O)c2ccco2)CC1)c1cc(-c2ccco2)nc2ccccc12,25% (inactive),33
Cc1nnc(NC(=O)CSc2nc3c(c(=O)n2CCc2ccccc2)SC(C)C3)s1 (stereo not drawn),45% (inactive),34
O=c1oc2ccccc2n1CCn1c2ccccc2c2nc3ccccc3nc21,70% (inactive),18
COCc1cc(=O)n2c(-c3ccc(C)cc3)n[nH]c2n1,12% (inactive),39
C[C@@H]1O[C@@H](Oc2c(-c3cc(O)c(O)c(O)c3)oc3cc(O)cc(O)c3c2=O)[C@H](O)[C@H](O)[C@H]1O,31% (inactive),30
O=S(=O)(/N=C(/Sc1ccccc1)c1ccccc1)c1ccccc1,32% (inactive),20
Nc1ccc2nc(-c3cccnc3)[nH]c2c1,50% (inactive),20
CNc1nnc(-c2cc3cc(Cl)ccc3oc2=O)s1,0% (inactive),4
O=C(COC(=O)c1ccccc1Oc1ccccc1)NCc1ccco1,16% (inactive),65
Cc1cc(-c2ccccc2)nc2cc(C(N)=O)nn12,49% (inactive),14
O=C(NC1CCN(C(=O)N2c3ccccc3Sc3ccccc32)CC1)c1ccccc1Cl,18% (inactive),23
Cc1ccccc1-n1nc(-c2ccc(N)cc2)cc1N,25% (inactive),21
Oc1ccc(-c2cn3c(n2)SCC3)cc1O,33% (inactive),22
COc1ccc(CCn2c(SCC(=O)Nc3cc(C)on3)nc3ccsc3c2=O)cc1OC,66% (inactive),18
COc1cc(CCC(=O)OCC(=O)Nc2ncc(Cl)cc2Cl)cc(OC)c1OC,52% (inactive),8
COc1cc(C=C(c2nc3ccccc3s2)c2nc3ccccc3s2)ccc1O,31% (inactive),57
COc1ccc2c(c1)[nH]c1c(=O)n(N)cnc12,4% (inactive),30
C=C(C)CNC(=S)NNC(=O)CCn1c2cc(Cl)ccc2c2ccc(Cl)cc21,18% (inactive),20
O=C(Nc1ccc2nn(-c3ccccc3)nc2c1)c1ccc2c(c1)OCO2,27% (inactive),14
Oc1ccccc1-c1nnc(SCCN2CCOCC2)n1Cc1ccccc1,32% (inactive),41
O=S(=O)(NCCc1csc(-c2cccnc2)n1)c1ccc(Cl)s1,69% (active),78
C/C(N)=C(/C#N)C(=O)CSc1nnc(Nc2cccc(C)c2C)s1,39% (inactive),7

# Reference: PubChem BioAssay AID1210 (NMMLSC, 2008)
